Our source for the growth values is PubChem BioAssay (NCI).

The structures appear in SMILES notation. Compounds without any hit were thinned out: in the full panel of roughly 83,000, 20% have a hit.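 Treatment: one concentration, 48 hours, 96-well format. Scoring: percent growth, with anything below 10 considered active.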 A number with no mark means an inactive call. Active and inactive are the calls of the source.

The experiment has as its system HOP-62 NSCLC. In words: NCI-60 one-dose screen, 48 h (100 = growth as untreated, 0 = no growth, -100 = all killed). To be noted: 10 µM unless noted.
As for `O=C1c2cc3c(cc2-c2c1c1cc(Cl)c(Cl)cc1c(=O)n2CCCn1ccnc1)OCO3`, the growth was -19.5% (active).
Next, `CCCCCCCCOC(=O)CC[C@@H](C)[C@H]1CC[C@H]2[C@@H]3[C@H](OC(=O)CCN)C[C@@H]4C[C@H](OC(=O)CCN)CC[C@]4(C)[C@H]3C[C@H](OC(=O)CCN)[C@]12C`: 37.7%; `COc1ccc(-c2cnoc2-c2cc(OC)c3c(c2)OCCO3)cc1`: -8.55% (active).
As for `Cc1nn(-c2ccccc2)c2nc(C)n(-c3ccc(Br)cc3)c(=O)c12`, the growth is 35.1%.
With `CCN(CC)CC(C)(C)C(=O)/C=C/c1ccccc1`, the growth is 90.6%.
With `Cc1ccc2cnc(N)c(C#Cc3cncc(C(=O)Nc4ccc(CN5CCN(C)CC5)c(C(F)(F)F)c4)c3)c2c1`, the growth was -85.2% (active).
Consider `C[C@H](CCC(=O)O)[C@H]1CC[C@H]2[C@@H]3CC[C@@H]4/C(=C\c5ccco5)C(=O)/C(=C\c5ccco5)C[C@]4(C)[C@H]3CC[C@]12C`, for which the growth is 116%.
Next, `COc1ccc(-c2cc(-c3ccc(N(C)C)cc3)nc(NC(=O)c3ccncc3)n2)cc1`: 103%.
Next, `COc1ccc2c(c1)C(=O)/C(=C/c1cccc(OCC(=O)Nc3nc4c(s3)CCCC4)c1)O2`: 99.3%; `Cc1nc2sc(C(=O)Nc3cccc4c3OCCO4)c(N)c2cc1C(C)O` (stereo not given): -3.21% (active).
As to `CCCCCCNC(=O)Oc1ccc(/C(=C(\C)c2ccccc2)c2ccc(OCCN(CC)CC)cc2)cc1`, the growth was 83.2%.
As for `O=[N+]([O-])c1c(F)cccc1Nc1cccc(F)c1`, the growth was 102%.
For `Nc1ccc2c(c1)C(=O)NC2=O`, the growth was 93.1%.
For the compound `CC(C)[C@@H]1CC[C@]2(C(=O)NCCCCN=C(N)N)CC[C@]3(C)[C@H](CC[C@@H]4[C@@]5(C)CCC(=O)C(C)(C)[C@@H]5CC[C@]43C)[C@@H]12`, the growth is 72.6%.
For `CCc1ccccc1NC(=O)c1sc2nc3c(cc2c1N)C(=O)CCC3`, the growth was 35.5%.
Turning to `O=C1c2c[n+](Cc3ccccc3)ccc2-c2nc3ccccc3c3ccnc1c23`, the growth was -27.2% (active).
For `CCN(C(=O)CN1CCN(c2cc3c(cc2F)c(=O)c(C(=O)O)cn3CC)CC1)c1nc(-c2ccccc2)cs1`, the growth was 15.5%.
Turning to `O=C(Nc1ccc(F)cc1)Nc1ccc(CCO)cc1`, the growth is 116%.
Turning to `CCCNc1nc(SC)nc(-c2cccc(N)c2)c1C#N`, the growth is 78.8%.
Next, `CC/C(=C(\c1ccc(O)cc1)c1ccc(OCCN(C)CCN(C)C(=O)CCCCC(=O)c2c(C)[nH]c(/C=C3\N=C(c4ccc[nH]4)C=C3OC)c2C)cc1)c1ccccc1`: 81%; `c1c2c(cc3c1OCO3)Cc1cc3c(cc1Cc1cc4c(cc1C2)OCO4)OCO3`: 109%; `C(=N\Nc1nnn(Cc2ccccc2)n1)/c1ccccc1`: 67.3%.
Consider `NS(=O)(=O)N(c1cc(C(F)(F)F)cc(C(F)(F)F)c1)C1CCN(Cc2ccc(F)cc2)CC1`, for which the growth is 77.3%.
Take `CC(=O)Oc1cc2cnc3c4cc(OC(C)=O)c(OC(C)=O)cc4ccc3c2cc1OC(C)=O`: the growth is 28.7%.
For `O=C1C=CC(Nc2ccccc2[N+](=O)[O-])C1Nc1ccccc1[N+](=O)[O-]` (stereo not given), the growth is 90.9%.
In the case of `O=C(COCc1c(-c2ccccc2)no[n+]1[O-])Nc1ccc(C(=O)/C=C/c2ccc3c(c2)OCO3)cc1`, the growth was 108%.
`CCOC(=O)c1c2c(n3ccc(NC(=O)CCN4CCOCC4)cc13)C(=O)c1ncccc1C2=O`: the growth is 39.9%.
For `COc1cc2c(=O)n(CC3CCCCC3)c3c4cc[nH]c4ncc3c2cc1OC`, the growth is 19.2%.
Regarding `COc1ccc(-c2cc(=O)[nH]c3c(OC)c4ccccc4c(OC)c23)cc1`, the growth was 36.8%.
On to `Cn1c(=O)c2[nH]c(C(O)C(O)C(O)C(O)CO)nc2n(C)c1=O` (stereo not given), for which the growth is 96%.
In the case of `C=C1CCC2C3(C)COC(c4ccc(OC)cc4Br)OC3CCC2(C)C1/C=C/C1=CCOC1=O` (stereo not given), the growth was 97.3%.
`COc1ccc(-c2cn3c(ccc4ccccc43)n2)cc1`: the growth is 80.6%.
Regarding `Cc1ccc(Nc2c(C(N)=O)cnc3ccc(-c4csc(N)n4)cc23)cc1`, the growth is 96.4%.
Regarding `CCN(CC)CC#CCOC(=O)[C@]1(C)CCC[C@@]2(C)[C@H]1CC(C=O)=C1C=C(C(C)C)CC[C@@H]12`, the growth was 74.8%.
Regarding `CCCCCCCCCCCCS(=O)CC(C)O` (stereo not given), the growth was 96.1%.
